AMA1 RON2 block = qHTS for Inhibitors of AMA1-RON; Towards Development of Antimalarial Drug Lead: Primary Screen; AlphaScreen AMA1-biotinylated RON2 peptide binding; AID 720542, 2013; hit rate 0.2% among 360,000; Potency, µM (highest dose often 58.2 µM), actives largely listed as inhibitors; also: nearly all actives have a fitted effect of over 45% in size
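AMA1 (3D7) with his tag at 25 nM final met compounds first, then biotinylated RON2 peptide at 25 nM; detection used donor plus acceptor beads, 10 µg/mL apiece, read by AlphaScreen after 30 min at room temperature.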
Pf growth 96h = Primary qHTS for delayed death inhibitors of the malarial parasite plastid, 96 hour incubation | Potency, µM (doses to about 28.7 µM), actives largely listed as inhibitors | P. falciparum luciferase reporter growth, 96 h | hit rate 6.9% among 320,000 | AID 504834, 2011
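P. falciparum expressing integrated firefly luciferase, in erythrocytes at 2% hematocrit, 0.05% parasitemia, incubated with compounds 96 h at 37 C, 5% CO2. Growth inhibition read as loss of luminescence; two-generation exposure targets delayed-death apicoplast inhibitors.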
Pf growth 48h = Primary qHTS for delayed death inhibitors of the malarial parasite plastid, 48 hour incubation | P. falciparum luciferase growth in erythrocytes, 48 h | Potency, µM (titrated, usually from 28.7 µM), actives largely listed as inhibitors | hit rate 5.9% among 310,000
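Compounds are pin-transferred into medium, infected erythrocytes (2% hematocrit, 0.1% parasitemia final) are added, and plates sit one parasite generation at 37 C in 5% CO2. Detection reagent is then added and luminescence measured.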
SARS PLP yeast = qHTS of Yeast-based Assay for SARS-CoV PLP; hit rate 0.19% among 330,000; S. cerevisiae expressing SARS-CoV PLpro, growth rescue; Potency, µM (titrated, usually from 32.9 µM), actives largely listed as activators; calls by dose curve; also: nearly all actives have a fitted effect of over 55% in size
Large screens that a line does not name were inactive. An excerpt weighted towards active compounds, which were near 9.4% of everything screened. Unless noted, calls follow the shape of the dose curve; as a rule, active = well fitted curve in the direction sought with a large enough effect; inconclusive = small, poorly fitted or top-dose-only effect, or another doubt; inactive = no such curve, though single readings can be large; an effect the other way counts as inactive or inconclusive.

NNC(=O)c1cc(O)c(O)c(O)c1	Pf growth 48h inconclusive
CC(C)c1ccc(OCC(=O)NC(C)c2ccccc2)cc1 (stereo not drawn)	Pf growth 96h 13µM
CCOC(=O)C1CCCN(C(=O)c2ccc3[nH]c4c(c3c2)CC(C)CC4)C1 (stereo not drawn)	Pf growth 96h inconclusive, Pf growth 48h 9.3µM
Cc1cc2ncn(C(=O)N3CCCCC3)c2cc1C	AMA1 RON2 block inconclusive, Pf growth 96h 13µM
Cc1nc(/N=C(\N)N(C)C)[nH]c(=O)c1C	none
COC(=O)C1=C(CSc2nncn2C)NC(=O)NC1c1ccc(F)cc1 (stereo not drawn)	none
CCn1c(SCc2ccc(F)cc2)nnc1C1CCN(S(=O)(=O)c2ccc(OC)cc2)CC1	Pf growth 96h 8.3µM, Pf growth 48h 12µM
CCOc1ccc(NC(=O)CCC(=O)c2ccc(-c3ccccc3)cc2)cc1	Pf growth 96h inconclusive
CC(C)c1ccc(NC(=O)N2CCN(S(=O)(=O)c3ccccc3)CC2)cc1	Pf growth 48h inconclusive
Cc1ccc2nc(NC(=O)CSCC(=O)OCC(=O)c3ccc(Br)cc3)sc2c1	Pf growth 96h inconclusive
CCc1cc(-c2[nH]ncc2-c2ccc(OC)cc2)c(O)cc1O	Pf growth 96h inconclusive, Pf growth 48h inconclusive
Cc1cc2ncn(C(=O)N3CCCCCC3)c2cc1C	Pf growth 96h 7.4µM
C=C(C)COc1ccc(-c2[nH]ncc2-c2ccc(Br)cc2)c(O)c1	Pf growth 96h 1.7µM, Pf growth 48h 3.7µM
COc1cc(NC(=O)c2ccc([N+](=O)[O-])o2)ccc1NC(=O)c1ccco1	Pf growth 96h inconclusive
CC(C)(C)c1ccc(C(=O)CCCN2CCC(OC(c3ccccc3)c3ccccc3)CC2)cc1	Pf growth 96h 7.6µM, Pf growth 48h 9.5µM (no result: AMA1 RON2 block, SARS PLP yeast)
Cc1cc(Cn2nnc3ccccc32)c(O)c(C(C)(C)C)c1	Pf growth 96h inconclusive, Pf growth 48h 12µM
CC(C)C[C@H](NC(=O)[C@@H](O)[C@H](N)Cc1ccccc1)C(=O)O	Pf growth 96h 0.67µM, Pf growth 48h 0.76µM (no result: AMA1 RON2 block, SARS PLP yeast)
COc1ccccc1CN(CC(=O)NCc1ccc2c(c1)OCO2)C(=O)c1ccc2c(c1)OCCO2	Pf growth 96h 9.3µM
C=C(C)COc1ccc(-c2n[nH]c(C)c2-c2ccc(Br)cc2)c(O)c1	Pf growth 96h inconclusive, Pf growth 48h inconclusive
CC1CCN(CCCC(=O)c2ccc(F)cc2)CC1	Pf growth 96h inconclusive (no result: AMA1 RON2 block, SARS PLP yeast)
COc1ccc(C)c2sc(NC(=O)C3=COCCO3)nc12	none (no result: AMA1 RON2 block)
CCOC(=O)c1cc(-c2ccccc2)nn1CC1CC(c2ccc(Cl)cc2)=NO1 (stereo not drawn)	none (no result: Pf growth 96h, Pf growth 48h, SARS PLP yeast)
N#Cc1c(NC(=O)CSc2n[nH]c(N)n2)oc(-c2ccccc2)c1-c1ccccc1	none (no result: Pf growth 48h)
Cc1ccc(Sc2cc(C(=O)NCCCN(C)C)c3ccccc3n2)cc1	Pf growth 96h inconclusive
O=C(NCCS(=O)(=O)N1CCN(c2ccc(F)cc2)CC1)C12CC3CC(CC(C3)C1)C2	Pf growth 48h 12µM (no result: SARS PLP yeast)
Cc1c2oc3c(C)ccc(C(=O)N[C@@H]4C(=O)N[C@H](C(C)C)C(=O)N5CCC[C@H]5C(=O)N(C)CC(=O)N(C)[C@@H](C(C)C)C(=O)O[C@@H]4C)c3nc-2c(C(=O)N[C@@H]2C(=O)N[C@H](C(C)C)C(=O)N3CCC[C@H]3C(=O)N(C)CC(=O)N(C)[C@@H](C(C)C)C(=O)O[C@@H]2C)c(N)c1=O	Pf growth 96h 0.0024µM, Pf growth 48h 0.0048µM (no result: AMA1 RON2 block, SARS PLP yeast)
O=C1CN(C(=O)COc2ccc([N+](=O)[O-])cc2Cl)c2ccccc2N1	Pf growth 96h 10µM, Pf growth 48h 2.9µM
O=C(Nc1cccc(-c2cccc(Cl)c2)c1)C1CCN(CC2CCOC2)CC1 (stereo not drawn)	Pf growth 48h 8.3µM
Cc1cc(C)cc(NC(=O)c2ccc([N+](=O)[O-])o2)c1	Pf growth 96h inconclusive, Pf growth 48h 13µM
CCNC(=S)N(Cc1cc2cc(C)cc(C)c2[nH]c1=O)C1CCCC1	Pf growth 96h 6.6µM, Pf growth 48h inconclusive
O=C(Nc1ccccc1)c1ccc(CN2CCC(Cc3ccccc3)CC2)cc1	none (no result: Pf growth 96h, Pf growth 48h, SARS PLP yeast)
C[C@H](CO)N1C[C@H](C)[C@@H](CN(C)C(=O)Nc2ccccc2)Oc2c(cccc2N(C)C)C1=O	none (no result: Pf growth 96h, Pf growth 48h)
Cc1nnc(NNS(=O)(=O)c2ccc(Cl)cc2)[nH]c1=O	none
CC(=O)c1oc2ccccc2c1NC(=O)COC(=O)c1ccc(-n2nc(C)cc2C)cc1	Pf growth 96h inconclusive
COCCC(=O)N1CCc2c([nH]c3ccccc23)C1C(C)(C)C (stereo not drawn)	Pf growth 96h inconclusive, Pf growth 48h inconclusive
CCOC(=O)N1CCN(C(=O)c2ccc(Cn3c(=S)[nH]c4cc(C(=O)OC)ccc4c3=O)cc2)CC1	Pf growth 96h inconclusive, Pf growth 48h inconclusive
Cn1c(=O)c(C(=O)CN2CCCc3ccccc32)c(N)n(Cc2ccccc2)c1=O	Pf growth 48h inconclusive (no result: Pf growth 96h)
O=C1CCCC2=C1C(c1cccs1)n1nc(SCc3ccc(C(=O)O)cc3)nc1N2 (stereo not drawn)	none
N#CC1(NC(=O)COc2ccc(S(=O)(=O)N3CCCC3)cc2[N+](=O)[O-])CCCCC1	Pf growth 96h inconclusive, Pf growth 48h inconclusive
CC(=O)c1ccc(-n2c(SCC(=O)c3c[nH]c4ccccc34)nc3ccccc3c2=O)cc1	Pf growth 96h inconclusive, Pf growth 48h 12µM
O=C(Nc1ccccc1C(F)(F)F)c1ccc(CN2CCC(Cc3ccccc3)CC2)cc1	Pf growth 96h 10µM, Pf growth 48h 13µM
CC(C)CC(NC(=O)COc1ccccc1)C(=O)O (stereo not drawn)	Pf growth 96h 12µM
CCOc1ccc(-c2[nH]ncc2-c2ccc(Cl)cc2)c(O)c1	Pf growth 96h 3.3µM, Pf growth 48h 8.3µM
O/N=C/Cc1[nH]c2ccccc2c1-c1ccccc1	none
COc1ccccc1NC(=O)NCc1ccc2c(c1)OCO2	Pf growth 96h 15µM (no result: AMA1 RON2 block)
O=C(Nc1cccc(-c2cccc(F)c2)c1)C1CCN(CC2CCOC2)CC1 (stereo not drawn)	Pf growth 48h inconclusive
Cc1cc(C)nc(NC(=O)c2ccc([N+](=O)[O-])o2)n1	none
CC(C)c1ccc(OCC(=O)Nc2cccc(C(=O)Nc3ccccc3C(=O)O)c2)cc1	Pf growth 96h 9.3µM, Pf growth 48h inconclusive
Cc1cc[n+](Cc2ccccc2)cc1	Pf growth 96h 9.3µM, Pf growth 48h 3.7µM
Cn1c(SCc2nnc(-c3ccccc3)o2)nc2ccccc21	none
CCc1ccc(N(CC(=O)Nc2ccc(NC(C)=O)cc2)S(=O)(=O)c2ccccc2)cc1	Pf growth 96h inconclusive, Pf growth 48h 13µM
CCc1ccccc1N1C(=O)c2ccccc2S1(=O)=O	none
COc1ccc(/C=C/C(=O)OCC(=O)N2CC(=O)Nc3ccccc32)cc1	Pf growth 96h inconclusive
CCOc1ccc(-c2[nH]ncc2-c2ccc(OC)c(OC)c2)c(O)c1	Pf growth 48h inconclusive
CCOC(=O)c1c(C)[nH]c(C)c1C(=O)CSc1nc2ccccc2c(=O)n1-c1ccc(CC)cc1	Pf growth 96h 9.3µM, Pf growth 48h inconclusive
Cc1cccc(OCC(=O)Nc2cccc(C(=O)Nc3ccccc3C(=O)O)c2)c1	Pf growth 96h inconclusive
CC(=O)Nc1cccc(NC(=O)/C=C/c2ccc(S(=O)(=O)N3CCOCC3)cc2)c1	none (no result: Pf growth 96h, Pf growth 48h)
Cc1cc[n+](Cc2ccc([N+](=O)[O-])cc2)cc1	Pf growth 48h inconclusive
CC(=O)NC(Cc1ccc(N(CCCl)CCCl)cc1)C(=O)NC(CC(C)C)C(=O)O (stereo not drawn)	Pf growth 96h 10µM
CCOc1ccccc1OCCCC(=O)N1CCN(S(=O)(=O)c2ccc(Cl)cc2)CC1	Pf growth 96h inconclusive, Pf growth 48h 13µM
COC(=O)c1ccc2[nH]c3c(c2c1)CC(C)CC3 (stereo not drawn)	Pf growth 96h inconclusive
